The source of these data is PubChem BioAssay (NCI).

Among the test systems are SR leukemia; RPMI-8226 leukemia; OVCAR-8 ovarian; OVCAR-5 ovarian; OVCAR-4 ovarian; SK-OV-3 ovarian; IGROV1 ovarian; OVCAR-3 ovarian; HS 578T breast; NCI/ADR-RES ovarian; T-47D breast; BT-549 breast; SW-620 colon; MCF7 breast; HCT-116 colon; HCC-2998 colon; KM12 colon; MDA-MB-468 breast; MDA-MB-435 melanoma.
Experiment in all cases: NCI-60 one-dose screen, 48 h (100 = growth as untreated, 0 = no growth, -100 = all killed)
Common to all, as to details: 10 µM unless noted

Compounds without any hit were thinned out: in the full panel of roughly 83,000, 20% have a hit.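 Percent growth is the endpoint: 0 to 100 indicates growth inhibition (40 means 60% inhibition), 0 means no net growth, and negative values indicate cell death.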 A number with no mark means an inactive call. Activity calls are given as the source filed them. The calls were made as follows: active = growth percent below 10; inactive = the rest.

For `Cc1ccc(/C=C/c2n(Cc3ccc4ccccc4c3)c3ccccc3[n+]2Cc2ccc3ccccc3c2)cc1`, the growth is -34.2% (active) in the assay on SR leukemia; -71% (active) in the assay with RPMI-8226 leukemia; -59.8% (active) with OVCAR-8 ovarian; -94% (active) in the assay on OVCAR-5 ovarian; -70.5% (active) with OVCAR-4 ovarian; -87.1% (active) in the assay with SK-OV-3 ovarian. Besides, the growth in the assay on IGROV1 ovarian was -76% (active); with OVCAR-3 ovarian, -83.3% (active); in the assay with HS 578T breast it was -46.2% (active); with NCI/ADR-RES ovarian it was -48.1% (active); in the assay on T-47D breast it was -51.1% (active); with BT-549 breast, -69.9% (active). For the same compound, the growth in the assay on SW-620 colon is -75.1% (active); in the assay with MCF7 breast, -78.3% (active); with HCT-116 colon, -40.8% (active); in the assay with HCC-2998 colon, -87.3% (active); with KM12 colon it was -88.5% (active); in the assay with MDA-MB-468 breast it was -78.6% (active).

For `N#Cc1c(-c2ccc(Cl)cc2)nc2n[nH]c(-c3ccc(Cl)cc3)c2c1-c1cccs1`, the growth in the assay on SR leukemia was 25.6%; with RPMI-8226 leukemia, 17.7%; with OVCAR-8 ovarian, 66.7%; in the assay on OVCAR-5 ovarian, 75.8%; in the assay on OVCAR-4 ovarian, 42.3%; in the assay on SK-OV-3 ovarian it was 54.2%. The growth in the assay on IGROV1 ovarian is 62%; in the assay on OVCAR-3 ovarian it was 63.5%; in the assay with NCI/ADR-RES ovarian, 61.1%; in the assay with T-47D breast, 6.48% (active); in the assay on BT-549 breast, 55.4%; in the assay on MDA-MB-435 melanoma, 60.5%. For the same compound, the growth in the assay with MCF7 breast is 44.7%; in the assay with HCT-116 colon, 35.4%; with HCC-2998 colon, 69.3%; in the assay on KM12 colon, 42%; in the assay on MDA-MB-468 breast, 50.8%.

In the case of `C=C1CC[C@@H]2[C@]3(C)COC(c4cn[nH]c4-c4ccccc4)O[C@@H]3CC[C@@]2(C)[C@@H]1C/C=C1/C(=O)OCC1O` (some centres undefined), the growth with SR leukemia is -18.9% (active); with RPMI-8226 leukemia, -28.6% (active); in the assay on OVCAR-8 ovarian, 33%; in the assay on OVCAR-5 ovarian it was 22.6%; in the assay on OVCAR-4 ovarian it was 11.5%; with SK-OV-3 ovarian, 107%. The growth in the assay on IGROV1 ovarian is 30.6%; in the assay with OVCAR-3 ovarian, 34.7%; with NCI/ADR-RES ovarian it was 37.8%; with T-47D breast, 19.3%; with BT-549 breast it was 52.2%; in the assay on MDA-MB-435 melanoma, 1.5% (active). For the same compound, the growth was -28.3% (active) in the assay on MCF7 breast; -20.3% (active) with HCT-116 colon; 16.9% in the assay on HCC-2998 colon; -11.3% (active) in the assay on KM12 colon; -37% (active) in the assay with MDA-MB-468 breast.

In the case of `COc1ccc(-c2cc(C(=O)NCc3ccccc3)nn2-c2ccc(S(C)(=O)=O)cc2)cc1OC`, the growth with SR leukemia is 82.3%; in the assay with RPMI-8226 leukemia, 86.9%; in the assay with OVCAR-8 ovarian it was 100%; in the assay with OVCAR-5 ovarian, 102%; in the assay on OVCAR-4 ovarian, 94.3%; in the assay with SK-OV-3 ovarian it was 105%. For the same compound, the growth is 122% with IGROV1 ovarian; 115% in the assay on OVCAR-3 ovarian; 107% in the assay with NCI/ADR-RES ovarian; 91.1% with T-47D breast; 104% with BT-549 breast; 105% with MDA-MB-435 melanoma. The growth in the assay with MCF7 breast was 95.2%; in the assay on HCT-116 colon, 102%; in the assay on HCC-2998 colon, 117%; in the assay with KM12 colon, 102%; with MDA-MB-468 breast, 100%.

For the compound `C=C1CC[C@@H]2[C@]3(C)COC(c4cn(-c5ccccc5)nc4-c4ccccc4)O[C@@H]3CC[C@@]2(C)[C@@H]1C/C=C1/C(=O)OC[C@H]1O` (some centres undefined), the growth in the assay with SR leukemia is -32.7% (active); in the assay with RPMI-8226 leukemia it was -10.3% (active); with OVCAR-8 ovarian, -49.5% (active); with OVCAR-5 ovarian, -50.5% (active); in the assay with OVCAR-4 ovarian it was -30.4% (active); with SK-OV-3 ovarian, 12.6%. Moreover, the growth was -76.7% (active) in the assay on IGROV1 ovarian; -77.8% (active) in the assay on OVCAR-3 ovarian; -69.4% (active) with NCI/ADR-RES ovarian; -62.9% (active) in the assay with T-47D breast; -88.9% (active) with BT-549 breast; -65.9% (active) with MDA-MB-435 melanoma. For the same compound, the growth with MCF7 breast is -9.94% (active); with HCT-116 colon, -97.5% (active); in the assay with HCC-2998 colon, -97.7% (active); in the assay with KM12 colon, -56.2% (active); with MDA-MB-468 breast, -90.1% (active).

For `O=C(N/N=C/c1ccc(-c2ccc(O)cc2)o1)c1[nH]c2ccc(Br)cc2c1-c1ccccc1`, the growth in the assay with SR leukemia is -9.54% (active); with RPMI-8226 leukemia it was -9.92% (active); in the assay on OVCAR-8 ovarian, -33.5% (active); in the assay on OVCAR-5 ovarian it was 1.22% (active); in the assay with OVCAR-4 ovarian, 24.4%; with SK-OV-3 ovarian, 19.6%. Moreover, the growth is -17.3% (active) in the assay with IGROV1 ovarian; -41.1% (active) with OVCAR-3 ovarian; -12.1% (active) with NCI/ADR-RES ovarian; 19% in the assay with T-47D breast; -13.3% (active) in the assay with BT-549 breast; -14.7% (active) with MDA-MB-435 melanoma. The growth is -3.44% (active) with MCF7 breast; 4.35% (active) in the assay with HCT-116 colon; -23.6% (active) in the assay with HCC-2998 colon; 2.17% (active) in the assay on KM12 colon; -16.6% (active) in the assay with MDA-MB-468 breast.

For the compound `N#Cc1ccc(C(=O)Nn2c(N)cc3ccccc3c2=O)cc1`, the growth with SR leukemia is 76%; with RPMI-8226 leukemia it was 86.5%; in the assay with OVCAR-8 ovarian it was 98.1%; with OVCAR-5 ovarian, 103%; in the assay on OVCAR-4 ovarian, 97.4%; in the assay on SK-OV-3 ovarian it was 85.8%. In addition, the growth was 92.9% in the assay with IGROV1 ovarian; 105% in the assay on OVCAR-3 ovarian; 98.3% with NCI/ADR-RES ovarian; 54.3% in the assay on T-47D breast; 85.4% in the assay with BT-549 breast; 107% in the assay on MDA-MB-435 melanoma. The growth is 39.3% in the assay on MCF7 breast; 81.7% with HCT-116 colon; 108% with HCC-2998 colon; 103% with KM12 colon; 76.4% in the assay with MDA-MB-468 breast.

Turning to `O=C(/C=C/c1cccc(OCc2ccc(F)cc2)c1)c1nc2ccccc2[nH]1`, the growth with SR leukemia was -44% (active); with RPMI-8226 leukemia it was -50.4% (active); with OVCAR-8 ovarian, 83.2%; in the assay with OVCAR-5 ovarian, 122%; in the assay on OVCAR-4 ovarian, 62.5%; with SK-OV-3 ovarian it was 92.9%. The growth with IGROV1 ovarian was 93.5%; in the assay on OVCAR-3 ovarian, 68.2%; in the assay on NCI/ADR-RES ovarian it was 72.5%; in the assay on T-47D breast, 22.1%; in the assay on BT-549 breast, 16%; in the assay on MDA-MB-435 melanoma, 68.8%. The growth in the assay with MCF7 breast was 3.5% (active); in the assay with HCT-116 colon it was -24.9% (active); in the assay on HCC-2998 colon, 26.6%; with KM12 colon, 13.6%; with MDA-MB-468 breast, 8.37% (active).

On to `CC1=C(C(=O)c2ccccc2)C(c2cccc3ccccc23)n2c(nc3ccccc32)N1` (centres undefined), for which the growth in the assay with SR leukemia is 43.7%; in the assay on RPMI-8226 leukemia it was 83.9%; in the assay with OVCAR-8 ovarian it was 38.3%; in the assay with OVCAR-5 ovarian, 68.4%; with OVCAR-4 ovarian, 75.6%; in the assay on SK-OV-3 ovarian, 57.4%. The growth in the assay on IGROV1 ovarian was 86.5%; in the assay on OVCAR-3 ovarian, 59%; in the assay on NCI/ADR-RES ovarian, 43.3%; with T-47D breast, 89.9%; with BT-549 breast, 61.1%; in the assay on MDA-MB-435 melanoma it was 72.6%. Besides, the growth with MCF7 breast was 38.1%; in the assay on HCT-116 colon it was 31.7%; in the assay with HCC-2998 colon it was 95.5%; with KM12 colon, 90.6%; with MDA-MB-468 breast, -12.7% (active).
